In the library only some 11% were active in any assay of this set; here they are far more common.
NPR1 antag – blocks ANP-stimulated signaling of human Npr1 receptor | P16066 | HEK293 hNpr1 GloSensor cGMP, ANP-stimulated luminescence | Potency, µM (highest dose often 46.3 µM), inactives show top-dose activity change, negative = inhibition, most hits filed as inhibitors | 76,000 compounds, 1.6% hits | AID 1347048; calls by dose curve; note: nearly all actives have a fitted effect of over 60% in size
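Compound pre-incubated 30 min at room temperature on GloSensor-loaded HEK293 cells stably carrying hNpr1 and the pGS-40F cGMP biosensor. Stimulation uses hNppA at 0.1 nM final; luminescence is taken at baseline and 20 min post-agonist.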
HEK293 tox – kills HEK 293 cells | HEK 293 viability, ATP luminescence (CellTiter-Glo), 48-72 h | Potency, µM (titrated, usually from 115 µM), without a hit: at the top dose activity change, negative = cytotoxicity, hits mostly inhibitors | 94,000 compounds, 6.6% hits | AID 1345083; note: nearly all actives have a fitted effect of over 60% in size
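Cytotoxicity was scored by loss of ATP-coupled luminescence (CellTiter-Glo) in HEK 293 cells. Compound treatment ran 48 or 72 hr at 37 degree Celsius, 5% CO2, 95% humidity.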
FLuc inh – inhibitors of firefly (Photinus pyralis) luciferase; Potency, µM (titrated, usually from 115 µM), hits mostly inhibitors; P08659; 76,000 compounds, 2.5% hits; AID 1347043; purified P. pyralis luciferase, luminescence, biochemical; note: nearly all actives have a fitted effect of over 65% in size
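Biochemical qHTS: compound (6-point titration) added to 10uM D-luciferin plus 10uM ATP in Tris acetate pH 7.5 buffer with Mg, Tween-20 and BSA, then purified enzyme at 10nM; light output imaged.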
3T3 cytotox – NIH 3T3 cell cytotoxicity. NIH 3T3 viability, CellTiter-Glo ATP luminescence, 48-72 h. Potency, µM (titrated, usually from 96.7 µM), without a hit: at the highest dose activity change, negative = cytotoxicity, actives largely listed as inhibitors. 94,000 compounds, 4.3% hits. AID 1345082; note: nearly all actives have a fitted effect of over 55% in size
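Cytotoxicity was measured by CellTiter-Glo ATP luminescence after 48 or 72 h compound exposure at 37 °C. Mouse NIH 3T3 fibroblasts were seeded at 400 cells/well and dosed by 23 nL pin transfer.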
Active calls of the source: *; i = inactive; ? = inconclusive; / = not tested or not shown; ! = not active in a repeat; [ ] = remark or other dose. Unless noted, calls come from the whole dose curve; as a rule, active = well fitted curve in the direction sought with a large enough effect; inconclusive = small, poorly fitted or top-dose-only effect, or another doubt; inactive = no such curve, though single readings can be large; an effect the other way counts as inactive or inconclusive. % is set by controls: 0 for no effect and ±100 for the full control effect; potency is the fitted concentration of half-maximal effect.

SMILES	NPR1 antag	HEK293 tox	FLuc inh	3T3 cytotox
COc1ccc(C(=O)N2CC(=O)N(Cc3c(OC)cccc3OC)CC(O)C2)cc1 (stereo not given)	/	-23%	/	?
Cc1ccc(Nc2ccnc(N3CCCC3C(=O)N3CCN(Cc4ccccc4)CC3)n2)cc1 (stereo not given)	/	14µM*	/	35µM*
COc1ccc(F)cc1-c1cccc(COc2ccc3c(cnn3CC[S+](C)(=O)[O-])c2)c1	?	?	i	?
COCCCNC(=O)c1cnc2c(c1)N(C(=O)Cc1ccc(C(C)C)cc1)CCC2	-2%[70.6 µM]	71µM*	i	-24%[138 µM]
COc1ccccc1N1CCCc2ncc(C(=O)Nc3cccc(C(F)(F)F)c3)cc21	-19%[70.6 µM]	?	i	?
CCn1cc(CN(C)C(=O)CN2C(=O)C3(CCCCC3)C2c2ccccc2)c(C)n1 (stereo not given)	/	-21%	/	-17%
O=C(NCc1ccccc1)c1ccc2nnc(C3CCCC3)n2c1	/	-36%[172 µM]	/	79µM*
CCOc1cccc2c1OC[C@@H]1CN(CCC#N)C(=O)CCN(C(=O)c3ccc(C)cc3)[C@H]21	/	-25%	/	?
O=C(C1CCCN1[S+](=O)([O-])c1cccc(C(F)(F)F)c1)N1CCC(c2nc3ccncc3[nH]2)CC1 (stereo not given)	/	2%	/	?
CC(C)c1ccc(CC(=O)N2CCCc3ncc(C(=O)NCc4cccnc4)cc32)cc1	0%[70.6 µM]	?	i	-26%[138 µM]
O=C(C1CCCN1C(=O)Cc1ccc(F)cc1)N1CCC(N2Cc3ccccc3C2=O)CC1 (stereo not given)	/	-10%	/	-9%
CC(C)C[C@@H]1N[C@H](C(=O)NCCN(C)C)Cc2cn(Cc3ccncc3)c3cccc1c23	1%[70.6 µM]	40µM*	i	28µM*
COc1ccc(Nc2ccnc(N3CCCC(C(=O)NCc4ccc(F)cc4)C3)n2)cc1 (stereo not given)	/	?	/	28µM*
O=C(Nc1nccs1)C1CC(=O)N(c2n[nH]c3cccc(F)c23)C1 (stereo not given)	-1%	?	i	?
Cn1ccc2c(C(=O)NCC3CCOCC3)nc(-c3cccc(N4CCOCC4)c3)cc21	0%[70.6 µM]	?	i	?
CC(C)C[C@@H]1N[C@H](C(=O)N2CCOCC2)Cc2cn(Cc3ccccn3)c3cccc1c23	-5%[70.6 µM]	100µM*	i	?
Cc1ccc(C)c(NC(=O)CN2C(=O)NC(c3ccc(Cl)cc3)C3=C2COC3=O)c1 (stereo not given)	-9%	?	i	?
O=C(CCc1ccc(O)cc1)N[C@H]1CC[C@H](Nc2nccc(-c3cccnc3)n2)C1	-12%	40µM*	i	50µM*
COc1cccc(CN2CCC(C(=O)Nc3ccccc3-c3cccc(OC)c3)CC2)c1	?	22µM*	i	?
Cc1ccc(C(=O)N2CCC3(CC2)CC(=O)c2ccc(Cl)cc2O3)cc1	?	?	i	35µM*
COCCCNc1ccc2nnc(-c3ccc(C)cn3)n2n1	-6%[70.6 µM]	-8%[172 µM]	i	89µM*
CCCNC(=O)[C@@H]1Cc2cn(Cc3ccncc3)c3cccc(c23)[C@H](CC(C)C)N1	?	32µM*	i	25µM*
Cc1ccccc1-n1cc(-c2ccnc(NC(C)Cc3ccncc3)n2)cn1 (stereo not given)	?	35µM*	i	?
CCN(C)C(=O)C(C)N1CCc2onc(C(c3ccccc3)c3ccccc3)c2C1 (stereo not given)	1%	?	i	?
CN1CCN(Cc2nc(C3(O)CCN(CC4CCCCC4)CC3)cs2)CC1	4%[70.6 µM]	?	i	?
SMILES	NPR1 antag	HEK293 tox	FLuc inh	3T3 cytotox
O=C(Nc1ccc(F)cc1)C1CCN(C(=O)c2ncn3c2COC(c2ccc(F)cc2)C3)CC1 (stereo not given)	-13%	0%	32µM*	-17%
Cc1ccccc1Cn1cc(-c2ccncc2)cc1C(=O)Nc1ccc2c(c1)OCO2	-16%	35µM*	?	?
O=C(Nc1cccc(Cl)c1)c1ccc2nnc(-c3ccc(Cl)cc3)n2c1	/	40µM*	/	45µM*
COc1ccc2c(c1)c(CN1CCCCCCN(C)C(=O)[C@@H]3CCC[C@@H]31)cn2C	-13%	35µM*	i	28µM*
O=[S+]([O-])(NC1CCN(c2nc3ncccc3o2)CC1)c1cccc(C(F)(F)F)c1	1%	?	i	?
Cc1cccc(C)c1NC(=O)CN1C(=O)NC2(CCC(C(C)(C)C)CC2)C1=O (stereo not given)	0%	?	i	i
COc1ccc(C(C)C)cc1CN1CCCC(CNC(C)=O)C1 (stereo not given)	3%	-28%	i	-5%
CN(C)CCNC(=O)c1nc2nc(-c3ccccc3)c(Nc3ccc(F)cc3)cc2n1C	2%[70.6 µM]	56µM*	i	?
COc1ccc(-c2cc3nc4c(c(=O)n3[nH]2)CN(C(=O)Cc2ccccc2)CC4)cc1	4%	3%	?	-7%
COCCN1CCCCC(CC(=O)Nc2cc(C)c(Cl)cc2OC)C1=O (stereo not given)	0%	?	i	-27%
O=C(Cc1ccc2c(c1)OCO2)NCc1cccnc1N1CCOCC1	2%	-10%	28µM*	-17%
CCC(=O)N1CCCN(Cc2ccc3c(c2)OCO3)c2ccccc21	-2%	45µM*	i	?
COc1ccc(CNC(=O)C2CCN(C(=O)c3ncn4c3COC(c3ccc(C)cc3)C4)CC2)cc1 (stereo not given)	-10%	-18%	40µM*	-14%
CC(Cn1cncn1)Nc1ccc(-c2nc(Cc3ccc(F)cc3)no2)cn1 (stereo not given)	-2%	?	i	-22%
COc1ccc(C(=O)N2CCC3(CC2)CC(=O)c2ccc(Cl)cc2O3)cc1	-10%	50µM*	i	?
O=C1Nc2ccccc2CC12CCN(Cc1ccc(OC(F)(F)F)cc1)C2 (stereo not given)	?	28µM*	i	?
O=C(NCCNC(=O)C1CC1)c1ccc(-c2cccc(C(F)(F)F)c2)cc1	/	?	/	-50%
O=C(c1nnc(CN2CCN(c3ccccn3)CC2)n1Cc1ccccc1)N1CCC[C@@H]1c1ccc(Br)cc1	-2%	45µM*	i	?
CN1CCN(C(=O)c2ccc3nnc(Cc4ccc(Cl)cc4)n3c2)CC1	/	-6%	/	-28%
COc1ccccc1-c1cccc(CN2CCC(NC(=O)c3ccc(C)cc3)CC2)c1	/	50µM*	/	?
CN1CC(=O)N(c2ccc(Cl)cc2)Cc2c(NC3CCNCC3)ncnc21	/	i	/	-9%
CC(NC(=O)C1CCN(c2nccc(Nc3ccccc3Cl)n2)CC1)c1ccc(F)cc1 (stereo not given)	/	40µM*	/	32µM*
Cc1ccc(C(=O)N2CCCN(c3cc(-c4ccc(Cl)cc4)[nH]n3)CC2)cn1	?	?	i	-21%
COc1ccccc1-c1cccc(CN2CCC(NC(=O)NC3CCCC3)CC2)c1	/	40µM*	/	28µM*

Bioassay records as filed in PubChem BioAssay.
